# Screening results from PubChem BioAssay.
# PostGolgi ctrl – inhibits growth of the yeast control strain. 98,000 compounds, 5% hits. inhibition, % at 10 µM. AID 738. efflux-deficient yeast background strain, growth absorbance A615, 16 h
# CYP2C19 act – cytochrome P450 2C19 (human) activation | activation factor at 5 µM | 96,000 tested, under 10 active | P33261 | recombinant CYP2C19, luciferin-H EGE luminescence; active compounds read high; 0 = fully inhibited enzyme, 1 = untreated enzyme | AID 1025;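 active = activation factor of at least 2 at 5 µM in the primary screen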
# Target sequence (P33261 whole entry, looked up): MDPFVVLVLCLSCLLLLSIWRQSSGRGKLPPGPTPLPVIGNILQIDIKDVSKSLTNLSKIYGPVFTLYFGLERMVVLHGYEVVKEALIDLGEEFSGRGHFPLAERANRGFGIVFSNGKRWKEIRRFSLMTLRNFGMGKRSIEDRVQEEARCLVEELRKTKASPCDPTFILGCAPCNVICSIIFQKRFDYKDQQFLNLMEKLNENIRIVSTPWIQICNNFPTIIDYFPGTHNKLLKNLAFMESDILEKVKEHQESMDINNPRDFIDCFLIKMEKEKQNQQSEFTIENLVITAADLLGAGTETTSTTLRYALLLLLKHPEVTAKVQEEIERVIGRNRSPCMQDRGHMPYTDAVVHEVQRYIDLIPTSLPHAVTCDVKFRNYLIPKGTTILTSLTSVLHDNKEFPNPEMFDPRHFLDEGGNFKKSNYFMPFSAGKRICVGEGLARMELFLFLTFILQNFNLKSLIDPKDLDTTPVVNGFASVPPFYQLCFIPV
# CYP2C9 inh – inhibitors of human CYP2C9; CYP2C9 Supersomes, luciferin-H conversion, luminescence; inhibition, % at 5 µM; 96,000 compounds, 20% hits; AID 777; P11712;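 active = blocking of liver enzyme CYP2C9 beyond about 50% at 5 µM, limit read from the data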
# PostGolgi yeast – growth inhibition of a yeast mutant, post-Golgi transport screen; post-Golgi transport phenotypic cell assay; inhibition, % at 10 µM; 98,000 compounds, 0.9% hits; AID 739;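 also: yeast cells grown in 1536-well plates; yeast grown about 18 h at 30C before absorbance read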
# CYP2C9 act – CYP2C9 (human) activation. P11712. recombinant CYP2C9, luciferin-H conversion, luminescence; active compounds read high; factor 1 = untreated enzyme, 0 = blocked. activation factor at 5 µM. 96,000 compounds, 1.4% hits. AID 1024;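 active = activation factor of 2 or more for CYP2C9 at a 5 µM dose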
# CYP2C19 inhib – inhibitors of human CYP2C19 | P33261 | CYP2C19 Supersomes, luciferin-H EGE luminescence, 30 min | inhibition, % at 5 µM | 96,000 compounds, 21% hits | AID 778;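 active = CYP2C19 inhibition above a set limit at 5 µM in the primary screen, cut at about 50% in these data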
# A number is an active result; 0 = inactive; - = no result shown. These entries were drawn from the full list. Rule as the data show it, unless noted: active = inhibition above about 30%; inactive = the rest.
SMILES,PostGolgi ctrl,CYP2C19 act,CYP2C9 inh,PostGolgi yeast,CYP2C9 act,CYP2C19 inhib
CN(C(=O)Nc1ccc(S(=O)(=O)N(C)C)cc1)C1CCCCC1,0,0,0,0,0,0
COc1ccc(C2CCCN2C(=O)Nc2ccc(C)c(C)c2)cc1OC (stereo not given),0,0,0,0,0,76
CCOc1cc(NC(=O)c2ccco2)c(OCC)cc1NC(=O)CCc1ccc(OC)cc1,-,0,0,-,0,0
CC1CCN(c2nc(-c3ccco3)c3c(c2C#N)CC(C)(C)OC3)CC1,0,0,56,0,0,0
O=C1CC(Nc2ccc3ccccc3c2)C(=O)N1Cc1ccccc1 (stereo not given),38.3,0,0,0,0,0
CCN(CC)N=Nc1[nH]nc2nc(C)cc(C)c12,0,0,0,0,0,0
CC1=C(C(=O)N(C)CCC#N)C2(CCCCC2)OC1=O,0,0,0,0,0,0
COc1ccc(S(=O)(=O)NCc2ccccn2)cc1Cl,0,0,0,0,3.2,92.1
COC(=O)c1ccc(Oc2c(C(F)(F)F)oc3c(CN4CCN(C)CC4)c(O)ccc3c2=O)cc1,35,0,0,0,0,0
CC(=O)c1c(C(C)=O)c(C)n(-c2ccc(N)c(C)c2)c1C,0,0,0,0,0,0
O=C1CCc2cc(S(=O)(=O)N3CCC(C(=O)NC4CCCCCCC4)CC3)ccc2N1,0,0,57,0,0,0
CC(C)(C)NC(=O)C(c1ccncc1)N(C(=O)c1csnn1)C1CC1 (stereo not given),0,0,0,0,0,0
C/C(=N/OC(=O)c1cccc(Cl)c1)c1nccs1,0,0,0,0,0,0
CCOC(=O)c1ccc2c(c1)nc(COc1ccccc1C#N)n2CC,-,0,0,-,0,0
CC1(C)Cc2c(C#N)c(N3CCN(C(=O)c4ccccc4)CC3)nc(Cc3ccccc3)c2CO1,0,0,98,0,0,0
Cc1ccc(OCCN2CCN(c3ncnc4sc(C)c(C)c34)CC2)cc1,0,0,89,0,0,86
O=C(CN(CCO)c1ccccc1)NC12CC3CC(CC(C3)C1)C2,0,0,0,0,0,0
Cc1ccc(CNC(=O)C2CCN(S(=O)(=O)c3cccs3)CC2)o1,0,-,-,0,-,-
CCCOC(=O)C1=C(C)NC2=C(C(=O)CCC2)C1c1cc(OC)ccc1OC (stereo not given),0,0,77.7,0,0,66.7
CC1CC(C)CN(c2ccc(C(=O)OCC(=O)NC3CCCc4ccccc43)cc2[N+](=O)[O-])C1 (stereo not given),0,0,52,0,0,0
COc1ccc(CNc2nc(NCc3ccc(OC)cc3)n(C(C)=O)n2)cc1,0,0,0,0,0,0
CCOC(=O)C(C)On1c(-c2ccc(Cl)cc2)nc2ccc([N+](=O)[O-])cc21 (stereo not given),0,0,0,0,0,0
CCOC(=O)N1CCC(NC(=O)C2CCCN(C(=O)c3cc4sccc4n3C)C2)CC1 (stereo not given),0,0,0,0,0,0
Cc1ccccc1OC(=O)C1C(c2ccccc2)C(C(=O)O)C1c1ccccc1 (stereo not given),0,0,0,0,0,0
CCCCn1c(CCC(=O)O)ccc1-c1cccs1,0,0,0,0,0,0
SMILES,PostGolgi ctrl,CYP2C19 act,CYP2C9 inh,PostGolgi yeast,CYP2C9 act,CYP2C19 inhib
O=C(CCn1c(=O)c2sccc2n(CC(=O)OCc2ccccc2)c1=O)NCc1ccccc1,0,0,62,0,0,0
CCCc1nnc(SCC(=O)N2CCCCC2C)n1CCCOC (stereo not given),0,0,0,0,0,0
CNC(=O)CSCc1c(Cl)cccc1Cl,0,0,0,0,0,0
CCN1CCN(C(c2cccs2)C(C)NS(=O)(=O)c2ccc(F)cc2)CC1 (stereo not given),0,0,0,0,0,0
COc1cc(-c2nnc(SCC(=O)Nc3ccc4c(c3)OCCO4)o2)cc(OC)c1OC,0,0,75,0,0,0
O=S(=O)(NC1CCCCC1)c1ccc(S(=O)(=O)N2CCN3CCCC3C2)cc1 (stereo not given),0,0,0,0,0,0
Cc1cc(C)nc(NS(=O)(=O)c2ccc(NS(=O)(=O)c3ccccc3)cc2)n1,0,0,0,0,0,0
O=S(=O)(Cc1ccccc1)N1CCN(Cc2ccc3c(c2)OCO3)CC1,0,0,54,0,0,91
CCOc1nc(S(=O)(=O)c2ccc(C)cc2)c(Cl)s1,0,0,0,0,0,83
Clc1ccccc1N1CCN(c2ncnc3nc[nH]c23)CC1,0,0,0,0,0,0
CCOC(=O)C1C2C=CC3(CN(Cc4cccs4)C(=O)C13)O2 (stereo not given),0,0,0,0,0,0
CC(C)CC(=O)O/N=C1\C(=O)N(Cc2ccc(Cl)cc2)c2ccc([N+](=O)[O-])cc21,33,0,58,0,0,65
